A selection: hits, their analogues and other compounds. The true share with any hit is near 7.4%.
SMN2 splice up: qHTS Assay for Enhancers of SMN2 Splice Variant Expression | HEK293 SMN2-luciferase splicing reporter, luminescence, 30-36 h | actives 2.8% (n = 210,000) | Potency, µM (doses to about 46.1 µM), for inactives: at the highest dose activity change, positive = activation, actives largely listed as activators | AID 1458, 2008; further: % of control where 0% means no effect; nearly all actives have a fitted effect of over 55% in size
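HEK293 cells carry an SMN2 minigene-luciferase reporter in which exon 7 inclusion puts luciferase in frame. Cells were seeded at 2000 cells/well, attached for 10-12 hours, then exposed to compounds for 30-36 hours at 37C before ONE-Glo luminescence.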
NPC1 promoter act: qHTS Assay for NPC1 Promoter Activators; Huh7 NPC1 promoter luciferase reporter, 24 h; Potency, µM (series often up to 9.22 µM), without a hit: top-dose activation, hits mostly activators; actives 2.4% (n = 320,000); AID 485313, 2010; further: % of control where 0% means no effect; nearly all actives have a fitted effect of over 60% in size
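Luminescence read-out of NPC1 promoter-driven luciferase in stably transfected Huh7 cells; compounds delivered in DMSO and left 24 h at 37C, 5% CO2, qHTS titration format.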
Rab9 promoter act: qHTS Assay for Rab9 Promoter Activators | Potency, µM (top dose mostly 9.22 µM), without a hit: at the top dose activation, negative = inhibition, usual class: activators | actives 2.8% (n = 320,000) | Huh7 Rab9 promoter-luciferase reporter, luminescence, 24 h; further: % of control where 0% means no effect; nearly all actives have a fitted effect of over 60% in size
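Rab9 promoter-driven luciferase in stably transfected Huh7 cells; 1500 cells/well rested 2 h, exposed to compound in DMSO for 24 h at 37 °C, 5% CO2. Luminescence read 10 min after adding luciferase reagent at ambient temperature.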
FLuc modulator: qHTS profiling assay for firefly luciferase inhibitor/activator using purifed enzyme and Km concentrations of substrates (counterscreen for miR-21 project) | actives 6.9% (n = 360,000) | Luciferin 4-monooxygenase (Photinus pyralis), P08659 | Potency, µM (highest dose often 57.5 µM), inactives show at the top dose activity change, negative = inhibition, actives largely listed as inhibitors | purified FLuc, Km substrates, luminescence inhibition;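 further: plate controls were vehicle for no effect and reference inhibitor for full effect; nearly all actives have a fitted effect of over 55% in size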
Target sequence (P08659 whole entry, looked up): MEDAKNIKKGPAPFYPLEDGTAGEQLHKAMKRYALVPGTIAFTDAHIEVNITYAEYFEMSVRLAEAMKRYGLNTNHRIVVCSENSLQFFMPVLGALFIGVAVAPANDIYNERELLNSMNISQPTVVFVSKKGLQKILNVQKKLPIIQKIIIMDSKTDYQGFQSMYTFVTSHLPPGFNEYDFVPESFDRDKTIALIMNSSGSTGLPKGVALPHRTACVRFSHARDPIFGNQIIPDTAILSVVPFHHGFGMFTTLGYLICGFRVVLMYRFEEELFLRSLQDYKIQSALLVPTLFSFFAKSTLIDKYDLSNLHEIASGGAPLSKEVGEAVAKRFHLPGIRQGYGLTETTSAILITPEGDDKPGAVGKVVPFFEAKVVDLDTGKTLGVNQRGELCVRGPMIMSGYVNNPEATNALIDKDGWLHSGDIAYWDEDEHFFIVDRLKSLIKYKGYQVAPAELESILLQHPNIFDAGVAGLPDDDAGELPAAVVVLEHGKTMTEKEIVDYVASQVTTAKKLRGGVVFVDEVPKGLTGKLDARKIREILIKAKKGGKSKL
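Biochemical qHTS of compounds, final roughly 60 µM downward over six points, against 10 nM purified firefly luciferase using Km concentrations of substrates (10 uM D-luciferin, 10 uM ATP) in Tris acetate pH 7.5 buffer; luminescence output.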
ELG1 genotoxic: qHTS screen for small molecules that induce genotoxicity in human embryonic kidney (HEK293T) cells expressing luciferase-tagged ELG1; HEK293T ELG1-luciferase reporter, luminescence, 16 h; Potency, µM (top dose mostly 46 µM), without a hit: at the top dose activity change, positive = activation, actives largely listed as activators; actives 1.3% (n = 330,000); AID 504466, 2011; further: % of control where 0% means no effect; nearly all actives have a fitted effect of over 60% in size
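DMSO vehicle served as control against compound-treated ELG1-luciferase HEK293T cells; exposure lasted 16 hr at 37 °C and 5% CO2, followed by ONE-Glo luminescence detection after 30 min.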
* hit, by the source's call; ? = inconclusive; . = not tested or not shown; [ ] = another dose, or the depositor's remark. The call rests on the fitted dose curve; in most records, active means well fitted curve in the direction sought with a large enough effect; inconclusive means small, poorly fitted or top-dose-only effect, or another doubt; inactive means no such curve, though single readings can be large; an effect the other way counts as inactive or inconclusive. Potency means the concentration at half of the fitted maximal effect.

SMILES	SMN2 splice up	NPC1 promoter act	Rab9 promoter act	FLuc modulator	ELG1 genotoxic
CCc1ccc(NC(=O)Cn2c(=O)n(CCCCC(=O)NCc3ccc4c(c3)OCO4)c(=O)c3ccccc32)cc1	13%	.	.	-1%	.
Cc1ccc(CNC(=O)c2nn(-c3ccc(Cl)cc3)nc2CO)cc1	-16%	.	.	-2%	.
CCC(CC)C(=O)N1CCc2cc(OC)c(OC)cc2C1COc1ccc(C(=O)OC)cc1 (stereo not given)	.	.	.	-3%	.
CN(CC(=O)Nc1ccc(Cl)c(C(F)(F)F)c1)C(=O)CCCNC(=O)c1ccc(Cl)cc1	.	13%	5%	19µM*	-2%
COc1ccc(N2CCN(CCCNC(=O)c3nnc(Cc4ccccc4Cl)o3)CC2)cc1	-25%	.	.	-2%	.
COCC(C)NC(=O)c1cc(-c2cccc(OC)c2)on1 (stereo not given)	?	?	2.2µM*	?	?
CCc1ccc(OCc2ccc(C(=O)NCc3ccccn3)o2)cc1	5µM*	?	?	?	?
COc1ccc2nc(NC(=S)N(C)C)sc2c1	-18%	0.71µM*	0.63µM*	1.9µM*	0.82µM*
COC(=O)NC(/C=C/c1ccccc1)C(C(C)=O)C(=O)OC (stereo not given)	-7%	.	.	.	.
O=C(Nc1cccnc1)c1cc(-c2ccc(Cl)cc2)on1	18%	-2%	2%	1.5µM*	9%
CCCCn1nc(NC(=O)c2cccc(Cl)c2)c2cc3cccc(C)c3nc21	4%	.	.	-1%	.
COc1ccc(CSc2nnnn2-c2ccccc2)cc1	-4%	-2%	-4%	-1%	2%
N#Cc1cccc(N=c2ssnc2Cl)c1	-18%	1%	-4%	19µM*	0%
CCOc1ccc(NC(=O)c2ccc3nccnc3c2)cc1	-26%	21%	?	17µM*	?
CC(=O)c1c(C)[nH]c(C(=O)Nc2nc(-c3ccccc3)c(C)s2)c1C	.	?	?	3µM*	9%
Cc1ccc(C(=O)NC2CCCCC2)cc1	14µM*	2.8µM*	2.5µM*	21µM*	30%
CCCOc1ccc(NC(=O)CC2C(=O)N(c3ccccc3)C(=O)N2CCC(C)C)cc1 (stereo not given)	.	.	.	-8%	.
COc1ccc(NC(=O)N2CCCc3ccccc32)cc1	-6%	13%	5%	?	21%
Cc1sc(NC(=O)C2CCCCC2)c(C#N)c1-c1ccccc1	?	?	4µM*	6.7µM*	?
CCOC(=O)c1c(C)[nH]c(C)c1S(=O)(=O)N1CCCC(C(=O)Nc2ccccc2OCC)C1 (stereo not given)	.	.	.	-6%	.
Cc1sc(NC(=O)c2ccco2)nc1-c1ccccc1	4.5µM*	3.5µM*	1.6µM*	2.1µM*	?
Fc1cccc(-n2ncc3c2ncn2nc(Cc4ccccc4)nc32)c1	-1%	.	.	-4%	.
N/C(=N/OC(=O)c1ccccc1Cl)c1ncc([N+](=O)[O-])s1	.	?	1%	4.3µM*	?
O=C(Nc1ncc(Cc2ccccc2)s1)C1COc2ccccc2O1 (stereo not given)	10µM*	1.6µM*	2.8µM*	3µM*	12%
COc1ccc(C(=O)Nc2cc(C)on2)cc1	13µM*	2µM*	1.8µM*	6.7µM*	?
SMILES	SMN2 splice up	NPC1 promoter act	Rab9 promoter act	FLuc modulator	ELG1 genotoxic
CCCOc1ccc(Oc2nc(NCC(C)C)nc(N3CCOCC3)n2)nn1	-7%	.	.	1%	.
O=C1c2cccc3cccc(c23)C(=O)N1CCc1ccccc1	14µM*	26%	?	13µM*	4%
CCCCNC(=O)CCC(=O)Nc1ccc2nc(N3CCCCC3)cc(C)c2c1	7.1µM*	?	?	15µM*	9%
Cc1ccc(NC(=O)c2ncc(Cl)c(Cl)c2Cl)cc1C	?	-3%	2.8µM*	-15%	?
O=C(c1ccccc1)c1cc(-c2ccccc2)on1	?	0.56µM*	0.63µM*	0.21µM*	2.1µM*
O=C(CSc1nc2ccccc2o1)Nc1nncs1	-20%	0%	-3%	-15%	5%
COc1ccc(OC)c(NC(=O)c2cnc(N3CCCCC3)c3ccccc23)c1	.	.	.	-4%	.
Clc1cc(Cl)c(OCc2nc(-c3ccccn3)no2)cc1Cl	11µM*	1.1µM*	0.71µM*	1.3µM*	?
CCOc1ccc(NC(=O)CSc2nnc(-c3ccncc3)n2-c2ccccc2)cc1	.	.	.	-3%	.
O=C(O)c1cc(S(=O)(=O)Nc2ccc3c(c2)OCCO3)c(Cl)cc1Cl	-12%	2%	4%	?	9.2µM*
Cc1ccc(OCC(=O)Nc2ccccc2C(=O)OCc2cc(=O)n3nc(C4CC4)sc3n2)cc1	.	.	.	3%	.
CC(C)NC(=O)c1cc2c(s1)CCCC2	-17%	-2%	-5%	?	10%
Cc1nc2cnc(N3CCNCC3)nc2n(C2CC2)c1=O	1%	.	.	.	.
Cc1ccc(S(=O)(=O)c2cn(CC(=O)Nc3cccc(C)c3)c3cc4c(cc3c2=O)OCO4)cc1	8%	.	.	1%	.
CCC(C)NC(=O)c1sc2nc(C)c(C(=O)Nc3ccc(C)cc3C)c(-c3ccccc3Cl)c2c1N (stereo not given)	-9%	.	.	-15%	.
Cc1ccc(-c2cc(-c3ccccc3)no2)cc1	.	0.63µM*	0.32µM*	0.3µM*	?
Cc1ccc(CN(Cc2cccn2-c2nnc(N3CCCC3=O)s2)C(=O)Nc2cc(C)cc(C)c2)cc1	-10%	.	.	2%	.
Cc1ccc(-n2ncc3c(=O)n(CC(=O)N4CCCCCC4)cnc32)cc1	-25%	2%	3%	17µM*	2%
Cc1cc(C(=O)Nc2ccccc2C(=O)O)ccc1NC(=O)COc1cccc(C)c1C	.	16%	14%	6µM*	29%
CCCCc1ccc(-c2nc(NC(=O)C3C4CCC(O4)C3C(=O)O)sc2C)cc1 (stereo not given)	-13%	16%	12%	21µM*	16µM*
CCCOc1ccc(C(=O)Nc2ccc3c(c2)OCO3)cc1	.	1µM*	2.8µM*	2.1µM*	2.3µM*
Oc1c(Cl)cc(C(c2cc(Cl)c(O)c(Cl)c2)C(c2cc(Cl)c(O)c(Cl)c2)c2cc(Cl)c(O)c(Cl)c2)cc1Cl	-31%[9.22 µM]	.	.	.	.
COc1ccc(-c2cc(=O)c3c(O)cc(O)cc3o2)cc1	?	?	3.2µM*	1.9µM*	?
OCCN[C@@H]1c2cc(Cl)ccc2-c2c(Cl)cc(Cl)cc21	-9%[9.22 µM]	.	.	.	.
